The record followed here is PubChem BioAssay (NCI).

Molecules are shown by their SMILES. “And” between values parts separate entries of the source, which are not always exact repeats. Equal values may be shown once. This is part of a sample that, as a whole, favours compounds with a hit. Of some 83,000 tested, about 20% had one in any assay.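 For each line, cells grew in 96-well plates with the test compound present at a single concentration for 48 hours.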 The source made the active and inactive calls. The calls were made as follows: active = growth percent below 10; inactive = the rest.

The subject of the assay is MDA-MB-468 breast. Nature of the assay: NCI-60 one-dose screen, 48 h (100 = growth as untreated, 0 = no growth, -100 = all killed). As to conditions: 10 µM unless noted.
For `Cc1ccccc1C[P+](c1ccccc1)(c1ccccc1)c1ccccc1`, the growth is -17.6% (active).
The result for `COc1ccc(C(=O)OC2C(OC3C(O)COC(O[C@H]4C[C@H]5[C@@H]6CC=C7C[C@@H](O)CC[C@]7(C)[C@H]6CC[C@]5(C)[C@H]4[C@H](C)C(=O)CCC(C)C)C3OC(N)=O)OCC(O)C2O)cc1` (stereo not given in full) reads -24.5% (active).
As for `COc1cccc(NC(=O)Cn2cc(CN3CCN(c4ccnc5cc(Cl)ccc45)CC3)nn2)c1`, the figure is 84.1% (inactive).
On to `CC(C)NC(=O)c1cc(-c2ccc(NC(=O)Nc3ccc(F)c(C(F)(F)F)c3)cc2)nc2cccnc12`, for which the growth was 81.4% (inactive).
As for `Cc1ccccc1N=C(N)Nc1ccccc1C` (tested in a mixture with another compound), the figure is 87.1% (inactive); as for `Cc1nn(-c2ccccc2)c2nc3c(c(-c4ccc(Cl)cc4)c12)CNC1(CCSCC1)N3`, 93.1% (inactive); as for `C=CCn1c(SCC(=O)Nc2cccc(C(=O)/C=C/c3ccc(C)cc3)c2)nc2ccccc2c1=O`, 76.3% (inactive).
Consider `N=C(N)c1ccc(S(N)(=O)=O)cc1`, for which the growth is 96.8% (inactive).
Regarding `CC(C)Cc1ccc(C(C)C(=O)NCc2ccc(Cn3c(=O)sn(-c4ccc(Cl)cc4)c3=O)cc2)cc1` (stereo not given), the growth was 54.4% (inactive).
As for `COc1cc(C(=O)/C=C/c2cc(C(=O)c3cc(OC)c(OC)c(OC)c3)ccc2OC)ccc1N`, the figure is -44.7% (active); as for `CCCCCCNC(=O)Oc1ccc(/C(=C(\C)c2ccccc2)c2ccc(OCCCN(C)C)cc2)cc1`, 95% (inactive).
As for `COc1cc2cc(Oc3ccc(NC(=O)Nc4ccc(Cl)c(C(F)(F)F)c4)cc3)c(C)nc2cc1OCCN1CCOCC1`, the figure is -13.5% (active); as for `Fc1ccc(Nc2ncnc3ccc(-c4cn[nH]c4)cc23)cc1Cl`, -21.9% (active); as for `NC(=O)CCCN1C/C(=C\c2ccccc2)C(=O)c2ccccc21`, 90.8% (inactive).
Regarding `COc1cc(C2CC(=O)c3c(C)nn(-c4nc5ccccc5[nH]4)c3C2)cc(OC)c1OC` (stereo not given), the growth is 82% (inactive).
As for `c1ccc(-c2c(-c3ccccc3)[n+](Cc3ccc4ccccc4c3)cn2Cc2ccc3ccccc3c2)cc1`, the figure is -85% (active).
As for `N/C(=N\OC(=O)CSc1nc2ccccc2s1)c1ccc2ccccc2c1`, the figure is 102% (inactive); as for `CCCCCCCCC/C(=N\NC(=O)c1ccncc1)c1ccc(O)c(O)c1O`, 18.5% (inactive); as for `COc1cc(C(C)n2cc(-c3ccccc3)nn2)ccc1OC1CCCC1` (stereo not given), 5.07% (active).
The result for `O=C(c1ccccc1)C(Cl)C(Cl)c1ccccc1` (stereo not given) reads 17.6% (inactive).
As for `CN(C)CCCC1(c2ccc(F)cc2)OCc2cc(-c3csc4ccccc34)ccc21` (stereo not given), the growth is -68.5% (active).
As for `COc1cccc2c1O/C(=C\c1c([N+](=O)[O-])ncn1C)C2=O`, the figure is 101% (inactive); as for `CCCCCCCCCCCCCCCc1cc(O)ccc1N`, 70.1% (inactive) and 6.15% (active); as for `CCOc1cc2ncc(C#N)c(Nc3ccc(OCc4cccc(F)c4)c(Cl)c3)c2cc1NC(=O)CCCCC1CCSS1` (stereo not given), 70.4% (inactive).
As for `O=C(O)COCC(=O)O`, the figure is 93.6% (inactive); as for `CC1SC(=S)N(c2ccc(Cl)cc2)C1=O` (stereo not given), 84.9% (inactive) and 90.4% (inactive); as for `CCOc1ccc(Nc2nc(-c3c(C)nc4ncccn34)cs2)cc1`, 30.2% (inactive).
The result for `COc1ccc(C2CC(c3ccc(Nc4nc(NCCO)nc(Nc5ccc(Cl)cc5)n4)cc3)=Nc3c(N)nc(N)nc3N2)cc1` (stereo not given) reads -23% (active).
For `C[C@@H](c1ccc2c(c1)[nH]c1ccc(Cl)cc12)c1nc2ccc(Cl)cc2[nH]1`, the growth was -37.4% (active).
In the case of `O=C(/C=C/c1ccc(F)cc1)c1ccc(O)cc1`, the growth is 83% (inactive).
The result for `CCCCCN1C=C/C(=C\C(=O)N(C)c2ccc(OC(F)(F)F)cc2)c2ccccc21` reads 80.4% (inactive); that for `COC(=O)C1(C)COP(=O)(Nc2ccc(OC)cc2)OC1` (stereo not given), 106% (inactive).
The result for `COc1ccc2nc3ccccc3c(NCc3ccc(C)cc3)c2c1` reads -18.6% (active); that for `CNC(=O)c1cccc(-c2ccc3c(N4CCOC[C@@H]4C)nc(N4CCOC[C@@H]4C)nc3n2)c1`, -30.7% (active) and -22.8% (active).
In the case of `CN(C)C(=O)c1cc(-c2ccc3ncnc(NCc4ccccc4)c3c2)cnc1N`, the growth is 71.9% (inactive).
Take `N#CCCOc1ccccc1`: the growth is 114% (inactive).
As for `S=c1ccnc[nH]1`, the figure is 122% (inactive).
In the case of `COC(=O)c1c(C)c2n(c1C)C(=O)C(c1ccccc1)=C2`, the growth was 39.1% (inactive).
The result for `COc1ccc(OC)c(-c2ccc(-c3ccccc3N)c3[nH]c4ccccc4c23)c1` reads 72.1% (inactive).
The result for `OCc1cn(-c2ccc(Cl)cc2)nc1-c1ccc(O)cc1` reads 107% (inactive).
